USP30 inh: human USP30 deubiquitinase inhibition. 5.3% of 47,000 active. inhibition, % at 25 µM. AID 1645860. purified USP30, Ub-rhodamine cleavage fluorescence. Q70CQ3
USP8 inh: human USP8 deubiquitinase inhibition | P40818 | purified USP8, Ub-rhodamine cleavage fluorescence, 30 min | inhibition, % at 20 µM | 4.2% of 47,000 active | AID 1645853
USP28 inh: human USP28 deubiquitinase inhibition; Q96RU2; purified USP28, Ub-rhodamine cleavage fluorescence, 30 min; inhibition, % at 25 µM; 3% of 47,000 active; AID 1645857
Target sequence (Q96RU2 whole entry, looked up): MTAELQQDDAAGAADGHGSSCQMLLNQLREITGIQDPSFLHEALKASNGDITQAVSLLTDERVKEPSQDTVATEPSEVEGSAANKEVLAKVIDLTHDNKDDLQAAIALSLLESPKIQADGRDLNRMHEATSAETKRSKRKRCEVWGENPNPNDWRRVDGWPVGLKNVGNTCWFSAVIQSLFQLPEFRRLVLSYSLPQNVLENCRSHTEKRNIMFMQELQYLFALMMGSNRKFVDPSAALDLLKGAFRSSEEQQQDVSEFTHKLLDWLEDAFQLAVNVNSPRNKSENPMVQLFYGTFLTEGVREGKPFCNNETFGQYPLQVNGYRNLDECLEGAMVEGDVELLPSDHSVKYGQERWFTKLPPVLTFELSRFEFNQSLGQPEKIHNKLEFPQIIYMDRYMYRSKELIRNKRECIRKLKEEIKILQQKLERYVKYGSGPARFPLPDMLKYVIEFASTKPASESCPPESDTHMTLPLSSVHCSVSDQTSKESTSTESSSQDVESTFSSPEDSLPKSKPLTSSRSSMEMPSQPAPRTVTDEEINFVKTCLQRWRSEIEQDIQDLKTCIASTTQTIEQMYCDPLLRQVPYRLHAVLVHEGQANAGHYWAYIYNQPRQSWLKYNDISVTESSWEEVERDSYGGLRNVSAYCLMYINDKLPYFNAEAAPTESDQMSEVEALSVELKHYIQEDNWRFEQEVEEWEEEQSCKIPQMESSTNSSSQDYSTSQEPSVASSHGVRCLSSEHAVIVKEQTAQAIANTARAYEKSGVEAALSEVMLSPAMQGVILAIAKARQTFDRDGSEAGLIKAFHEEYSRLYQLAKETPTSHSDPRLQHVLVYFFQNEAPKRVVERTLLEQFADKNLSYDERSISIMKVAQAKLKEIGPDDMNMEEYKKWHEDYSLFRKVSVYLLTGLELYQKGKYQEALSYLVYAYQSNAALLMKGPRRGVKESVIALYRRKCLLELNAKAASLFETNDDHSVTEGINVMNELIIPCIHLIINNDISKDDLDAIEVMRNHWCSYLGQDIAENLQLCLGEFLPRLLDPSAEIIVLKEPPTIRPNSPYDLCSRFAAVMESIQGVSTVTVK
USP17 inh: inhibitors of human USP17 deubiquitinase. A8MUK1. purified USP17, Ub-rhodamine cleavage fluorescence, 3 h. inhibition, % at 50 µM. 6.5% of 47,000 active. AID 1645855
USP10 block: blocks human USP10 ubiquitin-rhodamine cleavage | purified USP10, Ub-rhodamine fluorescence, 60 min | 1.1% of 47,000 active | inhibition, % at 20 µM
OTUD3 block: blocks human OTUD3 ubiquitin-rhodamine cleavage; Q5T2D3; purified OTUD3, Ub-rhodamine fluorescence, 2 h; inhibition, % at 25 µM; 0.7% of 47,000 active
Of the large screens only hits and unclear results are named; the others gave an inactive call. An excerpt weighted towards active compounds, which were near 13% of everything screened. No stated cut-off is given here; in the data, active means inhibition above about 30%; inactive means the rest.

Cc1cc(C)cc(N2CC(C)Cn3c2nc2c3c(=O)n(CC(=O)OCc3ccccc3)c(=O)n2C)c1 (centres undefined)	none
Cc1ccc(Cn2c(=O)c3ccccc3n3c(CCC(=O)NCC4CCCO4)nnc23)cc1 (centres undefined)	USP30 inh 39 (no result: USP17 inh)
Cc1cc(=O)n2nc(-c3cccs3)nc2n1CC(=O)Nc1cccc(C(F)(F)F)c1	none
C/C=C/C=C/CCc1c(O)cc(CC=C(C)C)c(O)c1C=O	USP17 inh 45
Cc1c(CC(=O)NCC(C)C)c(=O)oc2cc3c(cc12)CCC1(CCCCC1)O3	USP17 inh 35.7
CC(=O)Nc1ccc(NC(=O)C2CCC(CNS(=O)(=O)c3ccc(F)cc3)CC2)cc1 (centres undefined)	USP30 inh 31
Cc1ccc(CNC(=O)C2CCN(C(=O)c3cc(-c4ccncc4)n[nH]3)CC2)o1	none (no result: USP30 inh, USP28 inh)
COc1ccc(NC(=O)c2ccc(S(=O)(=O)N3CCCCC3C)cc2)c(OC)c1 (centres undefined)	none
CCc1ccc(-c2nc(SCC(=O)c3c(N)n(C4CC4)c(=O)[nH]c3=O)n[nH]2)cc1	USP8 inh 36.1, USP17 inh 43.6
CC(C)=CCC/C(C)=C/CC/C(C)=C/Cc1c(C)cc(O)cc1O	USP28 inh 32, USP17 inh 39
Cc1ccn2cc(-c3ccc(NC(=O)C(C)C)cc3)nc2n1	none
CCn1cc2c(n1)C(COC)CN(C(=O)c1cc(C)nn1CC)C2 (centres undefined)	USP30 inh 54.4, USP17 inh 64.5
CC1CCN(c2cc(-n3cnc(C(=O)N4CCCCC4)c3)ncn2)CC1	USP28 inh 51.0
O=C(NCc1ccc2c(c1)OCO2)[C@@H]1Cc2c([nH]c3ccccc23)C2c3ccccc3C(=O)N21 (some centres undefined)	none
O=C(Nc1nc2c(ccc3ccccc32)s1)c1cccc(Br)c1	USP30 inh 65, USP8 inh 36, USP17 inh 47
Fc1ccc(Nc2ncnc3c(-c4ccccc4)noc23)cc1	USP30 inh 46.0, USP17 inh 43.7
Cc1cccc(C(=O)NCC(=O)N2CCN(c3ccc(Cl)cc3)CC2)c1	USP30 inh 41, USP17 inh 33
CC1(C)Cc2c(c(N3CCOCC3)nc3sc4c(SCC(=O)Nc5ccc(Br)cc5)ncnc4c23)CO1	none
Cc1cc(=O)n(CC(=O)Nc2ccc(F)c(F)c2)c(N2CCCCC2)n1	none
Cc1ccc(C(=O)N2CCc3cc(-c4csc(NC(=O)CN(C)C5CCCCC5)n4)ccc32)cc1	USP8 inh 58
Fc1cccc(-c2noc(Cc3nnc(-c4ccccc4)o3)n2)c1	none
O=C(Cn1cnc(S(=O)(=O)N2CCCC2)c1)N1CCCN(Cc2ccc(F)cc2)C1	none
O=C(NCC(=O)N1CCc2[nH]c3ccccc3c2C1)c1ccc(F)cc1	none
CN(C)c1ccc(C(=O)Nc2ccc(S(=O)(=O)N3CCCC3)cc2)cc1	USP28 inh 42.2
CCC(C(=O)Nc1ccccc1F)n1c(SCc2cccc(F)c2)nc2ccncc21 (centres undefined)	none
Clc1cncc(Oc2nc(-c3cccnc3)nc3ccccc23)c1	USP17 inh 63
Cc1ccc(CS(=O)(=O)c2cn(CC(=O)NCc3ccccc3)c3ccccc23)cc1	none
CC(C)c1ccc(NC(=O)Cn2c(CNC(=O)c3ccccc3)nc3ccccc32)cc1	none
CCn1ncc(CN2CCC(O)(Cn3ccc4ncccc43)CC2)c1C	none
Cc1ccc(NC(=O)c2cc(-c3ccncc3)n[nH]2)cc1Cl	USP28 inh 36.3
OCCCn1c(-c2ccccc2)cn2c(-c3ccccc3)c(-c3ccccc3)nc12	none
COc1cccc(NC2=NS(=O)(=O)c3ccccc32)c1	USP30 inh 41, USP17 inh 41
COc1ccc2c(c1)CCc1c-2n[nH]c1-c1nc(-c2ccccn2)no1	USP17 inh 32.9
O=C(Cn1ccc2ccn(Cc3cccnc3)c2c1=O)NC1CCCC1	none
O=C(O)Cc1ccccc1C(=O)Nc1ccc2c(c1)CCC2	none
O=C(NC1CC1)c1cc2c(s1)CN(C1CC1)C2	none
O=C(Nc1ccc(F)cc1F)NC1Cc2ccccc2C1	USP30 inh 66
CCc1ccc(S(=O)(=O)c2cn(CC(=O)Nc3ccccc3)c3ccccc3c2=O)cc1	USP8 inh 77, USP10 block 46
CCOCC(=O)Nc1ccc(-c2nc3cccnc3s2)cc1	none
Cc1nn(CC(=O)N2c3ccccc3CC2C)c(C)c1S(=O)(=O)N(C)C (centres undefined)	none
Cc1ccc(-c2cc(C(F)F)n3ncc(C(=O)Nc4ccc5c(c4)OCO5)c3n2)cc1	USP8 inh 47.2
Cn1c2ccccc2c(=O)c2c(=O)n(-c3ccccc3)c(-c3ccc(Cl)cc3)nc21	none
Cc1cc(C)n(-c2ccc(C(=O)Nc3cccc(S(=O)(=O)N4CCCC4)c3)cc2)n1	USP30 inh 74.2, USP28 inh 69.4
Cc1cc(C)c2c(n1)SCC(=O)N2CC(=O)Nc1ccccc1F	none (no result: USP17 inh)
Cc1cccc(C(=O)NC(c2ccccc2)c2cccnc2)c1 (centres undefined)	none
CC(C)Cn1c(=O)c2nscc2n(CC(=O)NC2CCCC2)c1=O	none (no result: USP30 inh, USP28 inh)
COc1ccccc1N(C)S(=O)(=O)c1ccc(C(=O)Nc2cccc(-n3cnnn3)c2C)cc1	USP17 inh 35
CCn1cc(S(=O)(=O)NCc2ccccc2)c2cccnc21	USP8 inh 35.2, USP17 inh 41.1
CCCn1c(C(O)c2cccc3ccccc23)nc2ccccc21 (centres undefined)	USP8 inh 48
Cc1ccc(-n2ccc(=O)c(-c3nc(-c4ccccc4F)no3)n2)cc1	none
O=C(NC1CCc2ncc(C(F)(F)F)n2C1)C1CCCC1 (centres undefined)	none
Cc1ccc(C2CC(c3ccccc3)N(C(=O)C(C)C)c3ncnn32)cc1 (centres undefined)	USP30 inh 40
Cc1cc(NC(=O)c2cc(=O)c3ccccc3o2)n(-c2ccccc2C)n1	none
Cc1cccc(NC(=O)Cn2cnc3c(c2=O)CCN(Cc2ccccc2)C3)c1	none
O=C(CN1CCOCC1)Nc1ccc(NC(=O)c2cccc(F)c2)cc1	none
CC(C)Cn1c(=O)c2nscc2n(CC(=O)Nc2ccc(F)cc2F)c1=O	USP8 inh 36
CCc1cccc(NC(=O)c2cn(CC)c3nc(C)ccc3c2=O)c1	none
Cc1nn(-c2ccc(F)cc2)cc1-c1noc(C(=O)NCc2ccccn2)n1	USP30 inh 85, USP8 inh 35 (no result: USP17 inh)
